Records with an inconclusive call do not appear. A call without a number means that no potency is given here. Unmarked numbers belong to inactive results. Activity calls are given as the source filed them. The call rests on the fitted dose curve; in most records, active means well fitted curve in the direction sought with a large enough effect; inconclusive means small, poorly fitted or top-dose-only effect, or another doubt; inactive means no such curve, though single readings can be large; an effect the other way counts as inactive or inconclusive.
Tests used:
[1] = target: Rap guanine nucleotide exchange factor 4 (Homo sapiens) (UniProt Q8WZA2); assay: Confirmatory qHTS for agonist of cAMP-regulated guanine nucleotide exchange factor 4 (EPAC2) (AID 1645884);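 further: nucleotide exchange releases bodipy-GDP from Rap1 and this lowers its fluorescence; nearly all actives have a fitted effect of over 65% in size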
Sequence of Rap guanine nucleotide exchange factor 4 (Homo sapiens) (Q8WZA2 whole entry, looked up): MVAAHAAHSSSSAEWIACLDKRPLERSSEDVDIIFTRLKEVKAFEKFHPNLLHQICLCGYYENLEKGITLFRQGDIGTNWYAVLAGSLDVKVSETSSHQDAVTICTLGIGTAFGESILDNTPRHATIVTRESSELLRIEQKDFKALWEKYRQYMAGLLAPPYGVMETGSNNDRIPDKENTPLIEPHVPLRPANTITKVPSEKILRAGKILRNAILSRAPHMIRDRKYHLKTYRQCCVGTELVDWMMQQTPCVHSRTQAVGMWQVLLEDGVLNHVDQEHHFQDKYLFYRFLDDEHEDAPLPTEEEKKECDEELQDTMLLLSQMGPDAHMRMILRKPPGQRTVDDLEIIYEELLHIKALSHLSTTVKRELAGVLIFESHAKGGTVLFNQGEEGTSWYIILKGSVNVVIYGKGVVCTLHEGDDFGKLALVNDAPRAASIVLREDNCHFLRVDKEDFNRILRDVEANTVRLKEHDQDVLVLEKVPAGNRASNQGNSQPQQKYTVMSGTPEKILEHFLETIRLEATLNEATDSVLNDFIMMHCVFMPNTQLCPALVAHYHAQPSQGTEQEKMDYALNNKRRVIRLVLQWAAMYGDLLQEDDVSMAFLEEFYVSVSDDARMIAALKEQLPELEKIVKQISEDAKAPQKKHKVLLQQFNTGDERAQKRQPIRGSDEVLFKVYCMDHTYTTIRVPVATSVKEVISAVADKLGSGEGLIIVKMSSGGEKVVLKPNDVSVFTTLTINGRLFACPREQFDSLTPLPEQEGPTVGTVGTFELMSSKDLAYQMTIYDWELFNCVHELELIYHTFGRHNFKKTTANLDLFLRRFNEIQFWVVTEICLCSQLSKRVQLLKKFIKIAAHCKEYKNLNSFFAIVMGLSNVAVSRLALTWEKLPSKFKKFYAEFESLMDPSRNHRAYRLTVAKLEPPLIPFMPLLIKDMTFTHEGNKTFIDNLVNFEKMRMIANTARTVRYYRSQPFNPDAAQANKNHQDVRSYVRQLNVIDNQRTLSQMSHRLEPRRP

[2] = target: Rap guanine nucleotide exchange factor 4 (Homo sapiens) (UniProt Q8WZA2); assay: Confirmatory qHTS for antagonist of cAMP-regulated guanine nucleotide exchange factor 4 (EPAC2) (AID 1645885); further: nearly all actives have a fitted effect of over 25% in size
[3] = target: Rap guanine nucleotide exchange factor 3 (Homo sapiens) (UniProt O95398); assay: Counterscreen qHTS for antagonist of cAMP-regulated guanine nucleotide exchange factor 3 (EPAC1) (AID 1645888);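 on activity change, negative = inhibition: fluorescence loss as bound BODIPY-GDP is released from Rap1B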
Sequence of Rap guanine nucleotide exchange factor 3 (Homo sapiens) (O95398 whole entry, looked up): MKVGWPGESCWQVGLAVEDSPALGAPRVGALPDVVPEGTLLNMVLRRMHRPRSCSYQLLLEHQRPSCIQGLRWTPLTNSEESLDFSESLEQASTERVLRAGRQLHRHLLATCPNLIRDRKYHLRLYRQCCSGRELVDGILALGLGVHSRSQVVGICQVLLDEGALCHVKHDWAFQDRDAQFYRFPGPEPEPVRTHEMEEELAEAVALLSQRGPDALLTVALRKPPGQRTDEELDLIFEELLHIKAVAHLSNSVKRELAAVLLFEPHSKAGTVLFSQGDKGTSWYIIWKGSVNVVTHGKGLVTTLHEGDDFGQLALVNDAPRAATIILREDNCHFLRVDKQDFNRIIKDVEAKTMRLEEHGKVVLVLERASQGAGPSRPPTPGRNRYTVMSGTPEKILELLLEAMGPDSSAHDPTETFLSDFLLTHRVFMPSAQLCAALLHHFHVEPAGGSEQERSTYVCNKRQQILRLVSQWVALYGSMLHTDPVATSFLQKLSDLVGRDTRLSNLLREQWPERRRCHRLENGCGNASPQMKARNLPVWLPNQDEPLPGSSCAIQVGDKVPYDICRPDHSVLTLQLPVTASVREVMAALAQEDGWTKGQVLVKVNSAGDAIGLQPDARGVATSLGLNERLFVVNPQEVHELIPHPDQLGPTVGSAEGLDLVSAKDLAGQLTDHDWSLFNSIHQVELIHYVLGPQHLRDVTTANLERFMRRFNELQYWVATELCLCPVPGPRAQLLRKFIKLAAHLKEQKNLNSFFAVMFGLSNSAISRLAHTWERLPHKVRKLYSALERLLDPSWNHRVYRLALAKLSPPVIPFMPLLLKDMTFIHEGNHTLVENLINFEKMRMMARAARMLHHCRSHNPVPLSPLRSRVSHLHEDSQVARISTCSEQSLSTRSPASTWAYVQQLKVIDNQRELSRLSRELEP
In short: (§1)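 Rap1B-BODIPY-GDP 250 nM + GDP 50 uM; cpds 7-pt, final 9.74 nM–152 uM (activator mode) or from 7.32 nM upwards (inhibitor mode); RT; FI 480/540 nm at 5 and 30 min, then ± cAMP, reread.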

[4] = target: Rap guanine nucleotide exchange factor 3 (Homo sapiens) (UniProt O95398); assay: Counterscreen qHTS for agonist of cAMP-regulated guanine nucleotide exchange factor 3 (EPAC1) (AID 1645889); further: nearly all actives have a fitted effect of over 40% in size
In short: as §1

[5] = target: Tumor susceptibility gene 101 protein (Homo sapiens) (UniProt Q99816); assay: qHTS Assay for Iinhibitors of HIV-1 Budding by Blocking the Interaction of PTAP/TSG101: Hit Validation (AID 651600); further: nearly all actives have a fitted effect of over 70% in size
Sequence of Tumor susceptibility gene 101 protein (Homo sapiens) (Q99816 whole entry, looked up): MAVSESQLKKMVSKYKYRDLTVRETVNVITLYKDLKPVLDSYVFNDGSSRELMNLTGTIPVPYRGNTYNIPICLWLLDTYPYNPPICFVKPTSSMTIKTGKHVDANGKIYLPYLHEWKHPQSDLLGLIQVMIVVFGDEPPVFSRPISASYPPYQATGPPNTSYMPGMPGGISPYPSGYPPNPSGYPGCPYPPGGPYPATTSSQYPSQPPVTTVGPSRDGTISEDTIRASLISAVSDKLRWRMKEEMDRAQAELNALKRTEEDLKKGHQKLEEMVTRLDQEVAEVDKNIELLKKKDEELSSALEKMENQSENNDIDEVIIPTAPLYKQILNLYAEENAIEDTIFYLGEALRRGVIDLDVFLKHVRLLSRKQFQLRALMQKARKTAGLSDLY
In short: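 Measuring PTAP–Tsg101 interaction by FP: protein at 10 uM and fluorescent peptide at 50 nM (final), buffer 10 mM HEPES pH 7.5 with 0.15 M NaCl, 3 mM EDTA, 0.1 mM TCEP, 0.01% Tween 20; 20 min incubation, r.t.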
Potency means the concentration at half of the fitted maximal effect.

With `CCOC(=O)c1cc(-c2ccc(/C=C3/C(=O)N(c4ccc(C(=O)O)cc4)N=C3C)o2)ccc1Cl` the Potency [1] was “inactive”, the Potency [2] was “inactive” and the Potency [3] was “inactive”. For the same compound, the Potency [4] was “inactive”.

In the case of `CCOc1cc(/C=C2\SC(=Nc3ccc(CC)cc3)NC2=O)ccc1OCC(=O)O`, the Potency [1] is reported as “inactive”, the Potency [2] is reported as “inactive” and the Potency [3] is reported as “inactive”. For the same compound, the Potency [4] was “inactive”.

With `CC(/C=C1\SC(=S)N(c2ccc(C(=O)O)cc2)C1=O)=C\c1ccccc1` the activation [1] was 7.79% [at 17.1 µM, percent relative to cAMP agonist control], the Potency [2] was “inactive” and the activity change, negative = inhibition [3] was 1.04% [at 30.8 µM]. It also gave an activation [4] of 18.6% [at 30.8 µM].

With `COc1ccc(C(=O)c2ccc(Br)cc2)c(OC)c1OC` the Potency [1] was “inactive”, the Potency [2] was 6.01 µM (active) and the Potency [3] was “inactive”. The Potency [4] was “inactive”.

In the case of `N=C1/C(=C\c2ccc(-c3cccc(C(=O)O)c3)o2)C(=O)N=C2SC=C(c3ccccc3)N12`, the Potency [1] is reported as 100 µM (active), the Potency [3] is reported as “inactive” and the Potency [4] is reported as “inactive”.

In the case of `CCOC(=O)c1c(CSc2ccccc2)n(C)c2cc(Br)c(OCC(O)CNC(CO)(CO)CO)cc12` (stereo not drawn), the Potency [1] is reported as 89.1 µM (active), the Potency [2] is reported as 26.9 µM (active) and the Potency [3] is reported as “inactive”. The Potency [4] was “inactive”.

With `O=C(O)COc1ccccc1/C=N/Nc1ccc(S(=O)(=O)Nc2ccc(Cl)cc2)cc1[N+](=O)[O-]` the activation [1] was 1.99% [at 17.1 µM, percent relative to cAMP agonist control], the Potency [2] was “inactive” and the activity change, negative = inhibition [3] was -8.36% [at 30.8 µM]. The activation [4] was 17.2% [at 30.8 µM].

`CC1(Cc2cc(Cl)ccc2C(F)(F)F)C(=O)Nc2c(Cl)cccc21` (stereo not drawn) was tested, and the Potency [1] was “inactive”, the Potency [2] was 30.1 µM (active) and the Potency [4] was “inactive”.

For `COc1ccc(C(=O)NCCn2cc(SCC(=O)NCCc3ccc(OC)c(OC)c3)c3ccccc32)cc1`, the Potency [1] was “inactive”, the Potency [2] was “inactive” and the Potency [3] was “inactive”. For the same compound, the Potency [4] was “inactive”.

In the case of `COc1cc(/C=C2\SC(=Nc3ccccc3)N(CCc3c[nH]c4ccccc34)C2=O)ccc1OC(C)C(=O)O` (stereo not drawn), the Potency [1] is reported as “inactive”, the Potency [2] is reported as “inactive” and the Potency [4] is reported as “inactive”.

For `Cc1ccc(CNC(=O)c2cccc3c2C(=O)c2ccc(N4CCC(C)CC4)cc2S3(=O)=O)cc1`, the Potency [2] was “inactive” and the Potency [4] was 11.2 µM (active).

`CC(=O)OCCn1c2nc(=O)[nH]c(=O)c-2nc2cc(C)c(C)cc21` was tested, and the Potency [5] was 0.919 µM (active), the Potency [1] was 100 µM (active) and the Potency [3] was 100 µM (active).

In the case of `O=C(NCc1ccc(OC(F)(F)F)cc1)c1cccc2c1C(=O)c1ccc(N3CCCC3)cc1S2(=O)=O`, the Potency [2] is reported as “inactive” and the activation [4] is reported as 20% [at 30.8 µM].

In the case of `CCN(CC)CCCC(C)n1c2nc(=O)[nH]c(=O)c-2nc2cc(Cl)ccc21` (stereo not drawn), the Potency [1] is reported as 100 µM (active) and the Potency [4] is reported as 63.1 µM (active).

In the case of `COc1cccc(CNc2cccc3cccnc23)c1O`, the Potency [2] is reported as “inactive” and the Potency [3] is reported as “inactive”.

`CC1CCN(c2ccc3c(c2)S(=O)(=O)c2cccc(C(=O)NC[C@@H]4CCCO4)c2C3=O)CC1` was tested, and the Potency [2] was “inactive” and the Potency [3] was “inactive”.

With `COC(=O)C(C)Sc1nc2ccsc2c(=O)n1Cc1ccccc1` (stereo not drawn) the Potency [2] was 26.9 µM (active) and the Potency [3] was “inactive”.

With `CN(C)/C=C1\C=C2C(=O)c3ccccc3N2C1=O` the Potency [1] was 5.01 µM (active) and the Potency [4] was 10 µM (active).

In the case of `COc1cccc(C2=NN(C(=O)c3ccco3)C(c3ccco3)C2)c1` (stereo not drawn), the Potency [2] is reported as “inactive”, the Potency [3] is reported as “inactive” and the Potency [4] is reported as “inactive”.

With `COc1ccc(O)c(C(c2c(C)[nH][nH]c2=O)c2c(C)[nH][nH]c2=O)c1` the Potency [2] was 75.7 µM (active) and the Potency [3] was “inactive”.

For `CCCCN(C)C1=CC2=CC(=C(C#N)C#N)CCC2CC1` (stereo not drawn), the Potency [5] was “inactive”, the Potency [1] was 126 µM (active) and the Potency [4] was 39.8 µM (active).

`Cc1c(CCC(=O)O)c(=O)oc2c(C)c3occ(-c4ccc(Br)cc4)c3cc12` was tested, and the Potency [2] was “inactive”, the Potency [3] was “inactive” and the Potency [4] was “inactive”.

For `Cc1cccc(N2CCN(S(=O)(=O)c3ccc4c(c3)CCN4C(=O)CCC(=O)O)CC2C)c1` (stereo not drawn), the Potency [2] was “inactive”, the Potency [3] was “inactive” and the Potency [4] was “inactive”.

With `OCc1ccc(-c2ccccc2)c(-c2ccccc2)c1` the Potency [2] was “inactive” and the Potency [3] was “inactive”.

`COc1cccc(Cn2c(=O)c3ccccc3n3nc(C)cc23)c1` was tested, and the Potency [2] was “inactive” and the Potency [3] was “inactive”.

For `Cc1c2ccccc2nc2c(F)c(NCCO)c(F)c(F)c12`, the Potency [5] was 8.19 µM (active), the Potency [2] was “inactive” and the Potency [3] was “inactive”.

For `O=C(CC1Sc2ccccc2NC1=O)OCc1cc(=O)oc2cc(O)ccc12` (stereo not drawn), the Potency [2] was “inactive” and the Potency [4] was “inactive”.

For `Cc1cc2ccccn2c1C(=O)c1ccccc1Br`, the Potency [2] was “inactive”, the Potency [3] was “inactive” and the Potency [4] was 25.1 µM (active).

With `O=S(=O)(c1ccc2[nH]c3c(c2c1)CCCC3)N1CCCCC1` the Potency [2] was “inactive” and the Potency [3] was “inactive”.

In the case of `COC(=O)c1ccc(COc2ccc(/C=C(\C#N)c3nc4ccccc4[nH]3)cc2OC)o1`, the Potency [2] is reported as “inactive” and the Potency [3] is reported as “inactive”.

With `COc1ccccc1Oc1nc(-c2cccnc2)nc2ccccc12` the Potency [2] was 67.5 µM (active) and the Potency [3] was “inactive”.

With `COCCn1c(-c2ccc(OC)cc2)c(-c2ccc(OC)cc2)oc1=O` the Potency [2] was “inactive” and the Potency [3] was “inactive”.
